For five compounds, outcome and AC50 results are on record in PubChem BioAssay (EPA / NIEHS).

Molecules are shown by their SMILES. Records with an inconclusive call do not appear. Activity calls are given as the source filed them. Rule for the calls, unless noted: active = hit-call score of the fitted dose curve at least 0.9, where 1 is the maximum; inactive = score below 0.9.

In assay [1] the target is Paired box protein Pax-6 (Homo sapiens) (UniProt P26367). Description: ATG_Pax6_CIS: Attagene CIS-FACTORIAL HepG2 Assay for human Paired Box 6 (PAX6) (AID 2282956). The following applies: HepG2 CIS-FACTORIAL PAX6 reporter transcription, RNA readout; actives raise or lower the signal. A digest of the protocol:
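Multiplexed cis-reporter HepG2 system; 24 h treatment; reporter mRNA read by RT-PCR/CE fluorescence; bidirectional fit vs DMSO.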

A short description of assay [2]: ATG_PXRE_CIS: Attagene CIS-FACTORIAL HepG2 Assay for human Pregnane X Receptor Element (PXRE) (AID 2282957). The following applies: HepG2 Attagene CIS-FACTORIAL PXRE reporter, mRNA; actives raise or lower the signal. A digest of the protocol: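 Transfect HepG2 with MRTUs (cis promoter elements); dose chemical, incubate 24 h; isolate RNA, RT with oligo(dT), PCR, 6-FAM label, HpaI cut, CE. Gain/loss fit vs DMSO.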

Assay [3] is described as follows: ATG_RORE_CIS: Attagene CIS-FACTORIAL HepG2 Assay for human RAR-related Orphan Receptor Element (RORE) (AID 2282959). The note with it: HepG2 Attagene cis-factorial RORE reporter, mRNA; actives raise or lower the signal. A digest of the protocol:
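Cells were HepG2 carrying transfected cis-regulated reporter constructs, dosed for 24 hours. Total RNA was reverse-transcribed and reporter cDNA amplified, fluorescently labeled and sized by capillary electrophoresis. Activity was fitted bidirectionally relative to DMSO.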

Assay [4] can be described thus: ATG_Sox_CIS: Attagene CIS-FACTORIAL HepG2 Assay for human SRY-box transcription factor (SOX) (AID 2282960). The following applies: HepG2 Attagene cis-factorial SOX reporter, mRNA; actives raise or lower the signal. A digest of the protocol:
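Transient MRTU transfection of HepG2; 24 h compound incubation; TriZol RNA, oligo(dT) RT, PCR, 6-FAM primer extension, HpaI cut, CE. Bidirectional fit, DMSO = baseline.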

Assay [5] addresses Signal transducer and activator of transcription 3 (Homo sapiens) (UniProt P40763). Description: ATG_STAT3_CIS: Attagene CIS-FACTORIAL HepG2 Assay for human Signal Transducer and Activator of Transcription 3 (STAT3) (AID 2282963). The note with it: HepG2, Attagene cis-factorial STAT3 reporter transcription; actives raise or lower the signal. A digest of the protocol:
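HepG2 cells transiently transfected with cis-element-driven multiple reporter transcription units; after 24 h chemical exposure, reporter mRNA measured by RT-PCR, 6-FAM primer-extension labelling, HpaI digestion and capillary electrophoresis. Bidirectional fitting versus DMSO baseline.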

Assay [6] can be described thus: ATG_TA_CIS: Attagene CIS-FACTORIAL HepG2 Assay for human TA Basal Promoter (AID 2282964). The following applies: HepG2 Attagene CIS-factorial TA basal promoter reporter; actives raise or lower the signal. A digest of the protocol: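 Background-control readout: TA basal promoter reporter mRNA, fitted in both directions relative to DMSO. Measured by RT-PCR and capillary electrophoresis 24 hours after treating HepG2 human liver cells transiently carrying multiplexed cis-regulated reporter constructs.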

A short description of assay [7]: ATG_TCF_b_cat_CIS: Attagene CIS-FACTORIAL HepG2 Assay for human T-Cell-Factor with beta-catenin (TCF/b-cat) (AID 2282965). The note with it: HepG2 TCF/beta-catenin cis-reporter transcription, actives raise or lower the signal. A digest of the protocol: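 Using capillary electrophoresis as the read-out, labelled reporter cDNA fragments from transiently transfected HepG2 were sized and quantified. Exposure lasted 24 hours; activity in either direction was referenced to DMSO.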

The nature of assay [8]: ATG_TAL_CIS: Attagene CIS-FACTORIAL HepG2 Assay for human TAL Basal Promoter (AID 2282966).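 Note: background control endpoint measuring basal TAL promoter reporter mRNA not a specific factor.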 The note with it: HepG2 Attagene cis-factorial TAL promoter reporter; actives raise or lower the signal. A digest of the protocol: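 Fluorescence of labelled reporter cDNA fragments, resolved by capillary electrophoresis, gave the readout. Human HepG2 liver cells carried transiently transfected cis-element reporter units and were treated for 24 hours; activity was fitted bidirectionally against DMSO.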

Assay [9] in a line: ATG_TGFb_CIS: Attagene CIS-FACTORIAL HepG2 Assay for human Transforming Growth Factor (TGF) (AID 2282967). The following applies: HepG2 Attagene CIS TGFb reporter, mRNA transcription; actives raise or lower the signal. A digest of the protocol:
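Endogenous TGFB1-linked transcription factor activity read as reporter mRNA via RT-PCR and capillary electrophoresis, 24 h after dosing transiently transfected HepG2 cells. Gain or loss of signal fitted relative to DMSO.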

Assay [10] in a line: ATG_VDRE_CIS: Attagene CIS-FACTORIAL HepG2 Assay for human Vitamin D Receptor Element (VDRE) (AID 2282968). The following applies: HepG2 VDRE cis-reporter transcription, actives raise or lower the signal. A digest of the protocol:
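HepG2 cells transiently transfected with cis-element reporter units, dosed 24 h; reporter mRNA measured by RT-PCR, 6-FAM labeling, HpaI digestion and capillary electrophoresis. Activity fitted bidirectionally against DMSO baseline.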

Assay [11] addresses Estrogen receptor (Homo sapiens) (UniProt P03372). Description: ATG_ERa_TRANS: Attagene TRANS-FACTORIAL HepG2 Assay for human Estrogen Receptor alpha (ERa) (AID 2282970; active = hit-call score of the fitted dose curve at least 0.9, where 1 is the maximum). The following applies: HepG2 Attagene TRANS ERa GAL4 reporter, mRNA. A digest of the protocol: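 Human liver HepG2, transient transfection of multiple GAL4-UAS reporter units; TRANS format (exogenous NR-Gal4 chimera). 24 h dosing. Readout: reporter mRNA, RT-PCR, 6-FAM primer extension, HpaI digest, capillary electrophoresis. Positive direction vs DMSO.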

The target of assay [12] is X-box-binding protein 1 (Homo sapiens) (UniProt P17861). Description: ATG_Xbp1_CIS: Attagene CIS-FACTORIAL HepG2 Assay for human X-box Binding Protein 1 (XBP1) (AID 2282972). The note with it: HepG2 XBP1 cis-element reporter, Attagene multiplex; actives raise or lower the signal. A digest of the protocol:
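Fluorescence-labelled cDNA fragments from reporter transcripts, separated by capillary electrophoresis, give the signal. Source: HepG2 cells transfected with promoter-driven reporter units, harvested 24 h post-dose. DMSO served as reference for bidirectional curve fitting.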

Assay [13] can be described thus: ATG_GAL4_TRANS: Attagene TRANS-FACTORIAL HepG2 Assay for GAL4 (Internal Marker) (AID 2282976; active = hit-call score of the fitted dose curve at least 0.9, where 1 is the maximum). The note with it: HepG2 Attagene TRANS GAL4 internal marker reporter. A digest of the protocol: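 First, HepG2 cells were transfected with reporter units under GAL4-UAS control. Next, they were treated with chemical for 24 h. Finally, RNA was reverse-transcribed, PCR-amplified, FAM-labelled and resolved by capillary electrophoresis, with induction scored against DMSO.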

Assay [14] addresses Transcription factor Sp1 (Homo sapiens) (UniProt P08047). Kind of assay: ATG_Sp1_CIS: Attagene CIS-FACTORIAL HepG2 Assay for human Specificity Protein 1 (Sp1) (AID 2282961). The following applies: HepG2 Sp1 cis-reporter transcription, actives raise or lower the signal. A digest of the protocol:
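Endogenous Sp1 activity was gauged in human liver HepG2 cells bearing transfected reporter units under a cis-regulating promoter. After 24 h dosing, reporter mRNA was quantified by RT-PCR with capillary electrophoresis, and activity fitted bidirectionally versus DMSO.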

Assay [15] can be described thus: ATG_SREBP_CIS: Attagene CIS-FACTORIAL HepG2 Assay for human Sterol Regulatory Element Binding (SREBP) (AID 2282962). The following applies: HepG2 Attagene cis-factorial SREBP reporter, mRNA; actives raise or lower the signal. A digest of the protocol:
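mRNA induction of transfected cis-promoter reporters in HepG2 cells, 24 h post-dose. Detection: RT-PCR with 6-FAM-labelled products, HpaI digest, capillary electrophoresis. DMSO served as negative control and baseline.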

Assay [16] in a line: ATG_PPRE_CIS: Attagene CIS-FACTORIAL HepG2 Assay for human Peroxisome Proliferator-activated Response Element (PPRE) (AID 2282958). The note with it: HepG2 PPRE cis-element reporter, Attagene transcription factor profiling; actives raise or lower the signal. A digest of the protocol:
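Cells are first transfected transiently with the multiplexed reporter library, then dosed for 24 h. Total RNA is reverse-transcribed, amplified, fluorescently end-labeled and HpaI-cut before capillary electrophoresis; activity is fitted bidirectionally against DMSO controls.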

Assay [17] in a line: ATG_M_19_TRANS: Attagene TRANS-FACTORIAL HepG2 Assay for M19 Transcription Factor (Internal Marker) (AID 2282974; active = hit-call score of the fitted dose curve at least 0.9, where 1 is the maximum). The note with it: HepG2 Attagene TRANS-FACTORIAL M19 internal marker reporter. A digest of the protocol: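 Cells: human HepG2, transiently transfected with multiplexed reporter transcription units. Exposure: 24 h. Detection: RT-PCR of reporter mRNA with capillary electrophoresis. Analysis: gain-of-signal vs DMSO.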

For assay [18], the target named is Nuclear receptor subfamily 1 group I member 3 (Homo sapiens) (UniProt Q14994). Kind of assay: ATG_CAR_TRANS: Attagene TRANS-FACTORIAL HepG2 Assay for human Constitutive Androstane Receptor (CAR) (AID 2282969; active = hit-call score of the fitted dose curve at least 0.9, where 1 is the maximum;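 note: activators raise reporter mRNA above DMSO so AC50 marks induction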). The following applies: HepG2 Attagene TRANS-FACTORIAL CAR reporter. A digest of the protocol: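 HepG2 cells transiently transfected with multiplexed GAL4-UAS reporter units expressing chimeric NR-Gal4 proteins; compound exposure 24 h. Reporter mRNA measured by RT-PCR, 6-FAM labelling, HpaI digestion and capillary electrophoresis; gain-of-signal fitted against DMSO baseline.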
Nuclear receptor subfamily 1 group I member 3 (Homo sapiens), sequence (Q14994 whole entry, looked up, the tested form may be a part): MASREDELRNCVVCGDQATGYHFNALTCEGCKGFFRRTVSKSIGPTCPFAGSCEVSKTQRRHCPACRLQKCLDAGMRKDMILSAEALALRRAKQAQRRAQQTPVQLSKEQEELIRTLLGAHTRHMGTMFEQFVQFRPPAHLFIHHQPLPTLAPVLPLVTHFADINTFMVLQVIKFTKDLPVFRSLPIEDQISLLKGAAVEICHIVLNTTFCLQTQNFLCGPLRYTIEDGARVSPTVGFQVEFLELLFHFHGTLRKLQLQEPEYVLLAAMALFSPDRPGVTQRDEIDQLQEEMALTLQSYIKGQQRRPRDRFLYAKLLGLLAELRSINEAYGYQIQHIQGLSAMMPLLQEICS

The target in assay [19] is Steroid hormone receptor ERR1 (Homo sapiens) (UniProt P11474). Kind of assay: ATG_ERRa_TRANS: Attagene TRANS-FACTORIAL HepG2 Assay for human Estrogen-Related Receptor alpha (ERRa) (AID 2282971; active = hit-call score of the fitted dose curve at least 0.9, where 1 is the maximum). The following applies: HepG2 Attagene TRANS reporter, ERRa transactivation. A digest of the protocol:
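Reporter transcript induction was quantified by RT-PCR and capillary electrophoresis of FAM-labelled, HpaI-cut products after 24 h treatment of HepG2 cells carrying transiently transfected GAL4-UAS reporter units and an exogenous ERRa-Gal4 fusion; activity scored as increase over DMSO.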

Transcription factor Sp1 (Homo sapiens), sequence (P08047 whole entry, looked up): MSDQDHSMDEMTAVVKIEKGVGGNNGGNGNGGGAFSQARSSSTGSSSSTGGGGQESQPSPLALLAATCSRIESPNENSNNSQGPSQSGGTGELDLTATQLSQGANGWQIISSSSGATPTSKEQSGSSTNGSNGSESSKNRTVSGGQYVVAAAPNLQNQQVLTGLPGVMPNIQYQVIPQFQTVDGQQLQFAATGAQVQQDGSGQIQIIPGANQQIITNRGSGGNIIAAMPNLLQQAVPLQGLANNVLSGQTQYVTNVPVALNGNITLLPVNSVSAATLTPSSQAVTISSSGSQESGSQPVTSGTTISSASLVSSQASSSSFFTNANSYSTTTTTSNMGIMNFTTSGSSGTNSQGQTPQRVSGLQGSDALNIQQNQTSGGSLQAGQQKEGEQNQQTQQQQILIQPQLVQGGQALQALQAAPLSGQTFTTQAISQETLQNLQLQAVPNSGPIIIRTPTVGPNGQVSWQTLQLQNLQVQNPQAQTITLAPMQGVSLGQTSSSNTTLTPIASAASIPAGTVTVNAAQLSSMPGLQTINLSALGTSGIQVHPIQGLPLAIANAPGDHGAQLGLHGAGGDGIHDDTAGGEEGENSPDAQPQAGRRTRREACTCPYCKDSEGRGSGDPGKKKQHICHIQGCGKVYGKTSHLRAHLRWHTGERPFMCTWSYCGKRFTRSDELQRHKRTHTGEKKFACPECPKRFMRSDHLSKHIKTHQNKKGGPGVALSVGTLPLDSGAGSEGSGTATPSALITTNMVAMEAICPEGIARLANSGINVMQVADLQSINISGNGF
Signal transducer and activator of transcription 3 (Homo sapiens), sequence (P40763 whole entry, looked up): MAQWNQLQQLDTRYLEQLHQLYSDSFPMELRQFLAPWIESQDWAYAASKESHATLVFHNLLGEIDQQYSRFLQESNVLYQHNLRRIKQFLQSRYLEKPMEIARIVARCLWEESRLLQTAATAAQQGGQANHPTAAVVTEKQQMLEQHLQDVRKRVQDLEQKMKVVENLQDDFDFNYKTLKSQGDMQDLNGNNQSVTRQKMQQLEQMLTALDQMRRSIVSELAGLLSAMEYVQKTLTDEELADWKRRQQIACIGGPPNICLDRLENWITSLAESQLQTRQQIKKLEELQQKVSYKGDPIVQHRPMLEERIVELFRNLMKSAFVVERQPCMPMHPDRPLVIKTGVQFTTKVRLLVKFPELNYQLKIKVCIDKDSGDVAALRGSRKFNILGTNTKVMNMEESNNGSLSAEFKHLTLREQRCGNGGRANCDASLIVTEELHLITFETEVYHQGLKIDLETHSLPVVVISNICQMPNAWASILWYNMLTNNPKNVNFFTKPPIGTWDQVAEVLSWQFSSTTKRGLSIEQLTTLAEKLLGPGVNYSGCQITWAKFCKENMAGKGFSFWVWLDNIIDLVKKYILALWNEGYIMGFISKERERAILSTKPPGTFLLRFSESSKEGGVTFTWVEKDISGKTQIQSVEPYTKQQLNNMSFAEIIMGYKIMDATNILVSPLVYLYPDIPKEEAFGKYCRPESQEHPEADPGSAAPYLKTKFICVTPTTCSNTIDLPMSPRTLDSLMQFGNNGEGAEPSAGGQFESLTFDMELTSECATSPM
Paired box protein Pax-6 (Homo sapiens), sequence (P26367 whole entry, looked up): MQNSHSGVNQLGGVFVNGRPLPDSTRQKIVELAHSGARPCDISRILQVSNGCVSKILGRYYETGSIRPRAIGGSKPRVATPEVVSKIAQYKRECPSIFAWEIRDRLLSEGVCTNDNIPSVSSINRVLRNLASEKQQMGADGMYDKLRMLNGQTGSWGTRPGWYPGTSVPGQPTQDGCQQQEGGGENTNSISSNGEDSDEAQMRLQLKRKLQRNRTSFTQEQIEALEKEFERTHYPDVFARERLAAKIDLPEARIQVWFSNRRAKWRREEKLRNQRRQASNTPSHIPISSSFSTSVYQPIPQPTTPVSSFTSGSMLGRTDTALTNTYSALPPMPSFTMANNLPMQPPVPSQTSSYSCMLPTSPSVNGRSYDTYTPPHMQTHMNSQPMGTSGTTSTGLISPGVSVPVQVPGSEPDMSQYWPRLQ
Estrogen receptor (Homo sapiens), sequence (P03372 whole entry, looked up, the tested form may be a part): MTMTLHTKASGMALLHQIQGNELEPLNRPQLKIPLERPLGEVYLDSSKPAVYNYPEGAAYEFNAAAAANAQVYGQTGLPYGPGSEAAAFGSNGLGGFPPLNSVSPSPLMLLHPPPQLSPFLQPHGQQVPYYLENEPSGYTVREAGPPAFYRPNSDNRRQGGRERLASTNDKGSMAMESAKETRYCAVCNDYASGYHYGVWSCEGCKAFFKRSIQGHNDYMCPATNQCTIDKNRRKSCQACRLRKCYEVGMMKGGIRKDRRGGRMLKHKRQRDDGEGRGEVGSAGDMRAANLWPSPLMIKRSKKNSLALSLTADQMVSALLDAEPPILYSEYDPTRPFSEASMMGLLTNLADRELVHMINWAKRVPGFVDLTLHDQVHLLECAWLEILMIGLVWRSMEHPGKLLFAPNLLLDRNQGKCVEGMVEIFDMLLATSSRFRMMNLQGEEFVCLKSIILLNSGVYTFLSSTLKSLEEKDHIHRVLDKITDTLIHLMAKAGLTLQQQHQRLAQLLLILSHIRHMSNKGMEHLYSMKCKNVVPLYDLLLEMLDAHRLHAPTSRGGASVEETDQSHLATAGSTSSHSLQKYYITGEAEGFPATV
X-box-binding protein 1 (Homo sapiens), sequence (P17861 whole entry, looked up, the tested form may be a part): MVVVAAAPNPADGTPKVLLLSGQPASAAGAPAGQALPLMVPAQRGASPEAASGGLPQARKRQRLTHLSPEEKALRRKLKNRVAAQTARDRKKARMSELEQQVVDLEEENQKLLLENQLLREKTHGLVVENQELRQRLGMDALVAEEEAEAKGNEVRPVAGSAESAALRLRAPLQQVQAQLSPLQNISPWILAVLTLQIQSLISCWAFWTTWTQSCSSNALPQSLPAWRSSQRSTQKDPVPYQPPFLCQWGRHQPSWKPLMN
Steroid hormone receptor ERR1 (Homo sapiens), sequence (P11474 whole entry, looked up, the tested form may be a part): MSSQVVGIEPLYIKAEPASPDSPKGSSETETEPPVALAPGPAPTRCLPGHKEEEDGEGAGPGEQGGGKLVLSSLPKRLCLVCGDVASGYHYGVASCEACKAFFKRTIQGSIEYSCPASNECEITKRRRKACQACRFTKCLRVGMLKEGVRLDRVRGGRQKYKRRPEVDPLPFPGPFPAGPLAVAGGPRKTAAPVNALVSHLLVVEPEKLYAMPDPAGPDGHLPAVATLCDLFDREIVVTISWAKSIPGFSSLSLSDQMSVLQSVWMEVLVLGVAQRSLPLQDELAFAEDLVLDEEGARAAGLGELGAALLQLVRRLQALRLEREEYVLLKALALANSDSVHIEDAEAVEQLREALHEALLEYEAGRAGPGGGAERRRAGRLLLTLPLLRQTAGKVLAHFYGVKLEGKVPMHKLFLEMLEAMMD

Turning to `COc1ccc([C@@H]2CC(=O)c3c(O)cc(O[C@@H]4O[C@H](CO[C@@H]5O[C@@H](C)[C@H](O)[C@@H](O)[C@H]5O)[C@@H](O)[C@H](O)[C@H]4O)cc3O2)cc1OC`, the result in assay [1], in assay [2], in [3], in assay [4], in [5] and in [6] was inactive. In addition, the outcome in assay [7], in [8], in assay [9], in [10], in assay [11] and in [12] was inactive. Further, the outcome in assay [13] was inactive.

In general, AC50 refers to the midpoint of the concentration-response curve, whichever way the signal moves. On to `Cc1cc(O)c(Cl)c(C)c1Cl`, for which the call in assay [1], in [3], in assay [4], in assay [14], in assay [15] and in assay [5] was inactive. In addition, the compound was called inactive in assay [6], in assay [8], in assay [9], in assay [10] and in [12]. Further, the AC50 in assay [2] was 15.1 µM (active); in [11] it was 26.8 µM (active).

`Cc1cnc(NC(=O)C2=C(O)c3ccccc3S(=O)(=O)N2C)s1`: the compound was classed as inactive in [1], in [16], in assay [3], in [4], in [14] and in assay [15]. In addition, the call in [6], in [7], in assay [8], in assay [9], in assay [11] and in [12] was inactive. For the same compound, the call in assay [17] was inactive.

As for `CCOC(=O)N1CCC(=C2c3ccc(Cl)cc3CCc3cccnc32)CC1`, the AC50 in [1] was 7.79 µM (active); in [3], 3.42 µM (active); in assay [6], 7.49 µM (active); in [7] it was 8.07 µM (active); in assay [8], 8.84 µM (active). Besides, the call in assay [4], in [14], in assay [15], in assay [5], in assay [9] and in [18] was inactive. Also, the compound was classed as inactive in [11], in [19], in [12], in assay [17] and in assay [13].

Turning to `CC(C)c1ccc2cc(C(C)C)ccc2c1`, the call in assay [1], in [2], in [3], in assay [14], in assay [15] and in assay [6] was inactive. The call in [7], in assay [8], in [9], in assay [10] and in assay [12] was inactive. In addition, the half-maximal activity concentration (AC50) in assay [4] is 59.9 µM (active); in assay [11], 13.7 µM (active).
